# Source: PubChem BioAssay (NCI)
# The panel holds about 83,000 compounds, 20% with a hit somewhere; the sample as a whole holds those more often.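 Method: cells in 96-well plates; compound added at one concentration; 48 h incubation; percent growth measured; values under 10 scored active.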 Unmarked numbers belong to inactive results. Calls of active or inactive are those of the source.
# Tested on: SF-539 CNS
# Assay: NCI-60 one-dose screen, 48 h (100 = growth as untreated, 0 = no growth, -100 = all killed)
# Conditions: 10 µM unless noted
row,Structure (SMILES),growth
1,COc1cc2c3c(c1)nc(C)n3CCC2,97.9%
2,Cc1sc2c(c1C)c(=O)nc1c(-c3nc4ccccc4s3)n[nH]n12,96.5%
3,COc1cc2c(cc1OCCCCCN1CCN(c3ncnc4ccccc34)CC1)N=CC1CCCN1C2=O (centres undefined),-77.3% (active)
4,COc1cc2c(cc1OCCCCN1CCN(CC(=O)Nc3ccc(Cl)cc3C(=O)c3ccccc3Cl)CC1)N=CC1CCCN1C2=O (centres undefined),-86.7% (active)
5,CCOC(=O)C1=C(C)NC(=O)NC1c1cc(=O)oc2ccc(C)cc12 (centres undefined),102%
6,COc1ccc2nc3cc(Cl)ccc3c(Nc3ccc(N(C)C)cc3)c2c1,95.1%
7,C[C@@H](C[C@H](CCO)c1cc(C(F)(F)F)cc(C(F)(F)F)c1)c1ccc2ccccc2c1,94.2%
8,COc1ccc2c(CCCc3ccc(Cl)cc3Cl)c3[n+](cc2c1OC)CCc1cc2c(cc1-3)OCO2,-46.3% (active)
9,COc1cc2c(cc1OCCCCCCN1CCN(c3ncnc4ccccc34)CC1)N=CC1CCCN1C2=O (centres undefined),-56.3% (active)
10,c1cc[n+](Cc2c3ccccc3cc3c2ccc2ccccc23)cc1,13.6%
11,CC(C)[C@@H]1CC[C@]2(CO2)[C@@H]2C(=O)OCC(C(=O)O)=C[C@H]21,6.83% (active)
12,N#Cc1c(NC(=O)c2cccs2)[n+]([O-])c2ccc(F)cc2[n+]1[O-],98.1%
13,CC(CCCC(=O)O)c1ccoc1 (centres undefined),102%
14,CCCCCCCC(=O)SCC/C=C/[C@@H]1CC(=O)NCc2nc(co2)C2=N[C@@](C)(CS2)C(=O)N[C@@H](C(C)C)C(=O)O1,9.22% (active)
15,Nc1c(C(=O)c2ccccc2)sc2nc(-c3cccs3)ccc12,1.09% (active)
16,COc1ccc2c(CCCCC(c3ccccc3)c3ccccc3)c3[n+](cc2c1OC)CCc1cc2c(cc1-3)OCO2,-64.5% (active)
17,CC(C)(C)C(=O)OCOP(=O)(OCOC(=O)C(C)(C)C)C1CCCN(OC(=O)c2ccccc2)C1=O (centres undefined),53%
18,O=C(Cc1ccccc1)Nc1nnc(NC2CCN(c3nnc(NC(=O)Cc4ccccc4)s3)CC2)s1,93.5%
19,CCCCCCC1(/C=N/NC(N)=O)NC(=O)NC1=O (centres undefined),96.3%
20,CC(N)C(Cc1ccc(Cl)cc1)c1ccc(Cl)cc1 (centres undefined),80.8%

row,Structure (SMILES),growth
1,CC(C)[C@@H](C)/C=C/[C@@H](C)[C@H]1CCC2=C3C=CC4=CC(=O)CC[C@]4(C)[C@H]3CC[C@@]21C,106%
2,CCOC(=O)C1=C(C)N=C2Sc3cc(OC(F)(F)F)ccc3N2[C@H]1c1ccccn1,41%
3,COC(=O)[C@]12CC[C@@H](C)[C@H](C)[C@@H]1C1=CC[C@@H]3[C@@]4(C)C(c5cnco5)=C[C@@](C)(CO)C4=CC[C@@]3(C)[C@]1(C)CC2,66.4%
4,C=C1C(=O)O[C@H]2[C@H]1CC/C(Cn1cc(-c3cc(C)c(C)cc3C)nn1)=C\CC[C@@]1(C)O[C@@H]21,-82.9% (active)
5,C=C1C(=O)O[C@H]2[C@H]1CC/C(CNC(=O)c1cc3cc(OC)ccc3[nH]1)=C\CC[C@@]1(C)O[C@@H]21,-60.6% (active)
6,C=CCC(=O)N[C@H](/C=C/C(=O)O)Cc1ccc(-c2cc(Cl)cc(Cl)c2)cc1,94.6%
7,NN1C(=O)CSC1=S,105%
8,CC(=O)C(C(C)=O)C(c1ccccc1)C(C(C)=O)C(C)=O,101%
9,COc1cc(NCCN(CC(C)C)CC(C)C)c2ncc(C)cc2c1,97.7%
10,COc1ccc2c(CCC(c3ccccc3)c3ccccc3)c3[n+](cc2c1OC)CCc1cc2c(cc1-3)OCO2,13.6%
11,O=C1CC(c2ccc3c(c2)OCO3)c2ncn(-c3ccc(Cl)cc3)c2N1 (centres undefined),1.25% (active)
12,Clc1nc(Cl)c2ncn(CC#CCn3cnc4c(Cl)nc(Cl)nc43)c2n1,-65.7% (active)
13,COc1ccc(C2CC(=O)c3c(O)c(OC)c(OC)c(OC)c3O2)c(O)c1 (centres undefined),-7.78% (active)
14,C[N+](C)(CCOC(c1ccccc1)c1ccccc1)CC(=O)OCc1ccccc1,105%
15,Nc1c2c(c(O)c3c1=C(CO)C=N3)=NCCS2,-95.8% (active)
16,Cc1cccc(NC(=O)[C@@H]2c3ccccc3C(=O)N(c3ccc(Cl)cc3)[C@H]2c2ccc(Cl)cc2)n1,71%
17,CC(N)C(Cc1ccccc1)c1ccc(Cl)cc1 (centres undefined),90.1%
18,C=CCCCC(=O)CCC(=O)OCC1O[C@@H](O[C@@H]2C(O)[C@@H](OC(C)=O)C(C)O[C@H]2O[C@H](CC=C)CCCCC)C(O)[C@@H](OC(=O)/C(C)=C/C)[C@@H]1OC(=O)/C=C/c1ccccc1 (some centres undefined),14.3%
19,COc1ccc2c(c1OC)C(=O)O[C@@H]2[C@H]1c2c(c(C#CC#Cc3ccc(F)c(F)c3)c3c(c2OC)OCO3)CCN1C,94.9%
